RORg inh = inhibitors of mouse ROR gamma transcriptional activity; P51450; Drosophila S2 Gal4-RORgamma UAS-luciferase reporter, 20 h; Potency, µM (doses to about 53.6 µM), inactives show top-dose activity change, negative = inhibition, actives largely listed as inhibitors; 5.4% of 310,000 active; AID 2551; further: potency means the concentration at half of the fitted maximal effect; on the % scale 0 is the no-effect control and ±100 the full control effect; nearly all actives have a fitted effect of over 60% in size
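A Gal4/UAS one-hybrid system in insect cells: metallothionein-promoter Gal4–ROR gamma fusion plus Photinus luciferase reporter. Copper sulfate 700 uM final, 20 hr ambient incubation, luminescent detection after 10 min with reagent.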
CBFb-RUNX1 inh = blocks binding between human CBF-beta and RUNX1; Q01196+Q13951; Potency, µM (doses to about 59.8 µM), for inactives: top-dose activity, negative = inhibition, actives largely listed as inhibitors; AlphaScreen CBFb-His/RUNX1-biotin binding, biochemical; 230,000 tested, under 10 active; further: % of control where 0% means no effect
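Compounds were screened at multiple concentrations against a preformed CBF-beta(His)/RUNX1(biotin) complex (30 nM of each) for 15 min at room temperature, followed by 90 min with nickel and streptavidin beads and AlphaScreen reading.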
CtBP-E1A blk = blocks the CtBP interaction with E1A; AlphaScreen GST-E1A/His-CtBP binding, 1536-well; stronger effect = lower value; activity change, % (test concentration not listed); 0.49% of 340,000 active; in the data active means activity change below about -65%; inconclusive means mostly about -30% to -63%; further: on the % scale 0 is the no-effect control and ±100 the full control effect
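GST-E1A and His-tagged CtBP (125 nM each as 5X stock) were preincubated with pin-transferred compound for 2 h at 37 °C in the dark, then glutathione donor and nickel acceptor beads were added for 1 h before AlphaScreen reading.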
VP16 counter = Gal4-VP16 reporter inhibition counter-screen | Drosophila S2 Gal4-VP16 UAS-luciferase, luminescence, 20 h | Potency, µM (top dose mostly 53.6 µM), inactives show top-dose activity, negative = inhibition, most hits filed as inhibitors | 3.5% of 310,000 active;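 further: Gal4-VP16 expression switched on by copper sulfate through the metallothionein promoter; potency means the concentration at half of the fitted maximal effect; on the % scale 0 is the no-effect control and ±100 the full control effect; nearly all actives have a fitted effect of over 50% in size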
MBNL1 CUG block = inhibitors of human MBNL1 binding to CUG repeat RNA; Q9NR56; 0.036% of 280,000 active; AID 2675; TR-FRET MBNL1-His/biotin-(CUG)12 binding, 665/545 ratio; Potency, µM (titrated, usually from 57.5 µM), without a hit: at the highest dose activity change, negative = inhibition, hits mostly inhibitors; active means well fitted inhibition curve with a large enough effect in the signal ratio, with a control signal flat, not every such curve was filed as active; inconclusive means small, poorly fitted or top-dose-only effect, or effect the other way, or a change in a side signal; inactive means no such curve, though single readings can be large or run the other way; the % refers to the signal ratio; further: potency means the concentration at half of the fitted maximal effect; on the % scale 0 is the no-effect control and ±100 the full control effect
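Compound titration spanned 92 nM–58 uM against the MBNL1-His/biotin-(CUG)12 complex. After 60 min at room temperature with 5 nM streptavidin-XL665 and 0.055 ng/ul terbium anti-His, ratiometric 665/545 nm emission (Ex 340 nm) normalized to controls.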
Six1-Eya2 inh = blocks human Six1 binding to Eya2 | 0.56% of 360,000 active | Q15475+O00167 | AID 651725 | AlphaScreen GST-Six1/His-Eya2 binding, biochemical; stronger effect = lower value | activity change, % (no concentration beside the values); in the data active means activity change below about -65%; inconclusive means mostly about -30% to -63%; further: on the % scale 0 is the no-effect control and ±100 the full control effect
Target sequence (O00167 whole entry, looked up): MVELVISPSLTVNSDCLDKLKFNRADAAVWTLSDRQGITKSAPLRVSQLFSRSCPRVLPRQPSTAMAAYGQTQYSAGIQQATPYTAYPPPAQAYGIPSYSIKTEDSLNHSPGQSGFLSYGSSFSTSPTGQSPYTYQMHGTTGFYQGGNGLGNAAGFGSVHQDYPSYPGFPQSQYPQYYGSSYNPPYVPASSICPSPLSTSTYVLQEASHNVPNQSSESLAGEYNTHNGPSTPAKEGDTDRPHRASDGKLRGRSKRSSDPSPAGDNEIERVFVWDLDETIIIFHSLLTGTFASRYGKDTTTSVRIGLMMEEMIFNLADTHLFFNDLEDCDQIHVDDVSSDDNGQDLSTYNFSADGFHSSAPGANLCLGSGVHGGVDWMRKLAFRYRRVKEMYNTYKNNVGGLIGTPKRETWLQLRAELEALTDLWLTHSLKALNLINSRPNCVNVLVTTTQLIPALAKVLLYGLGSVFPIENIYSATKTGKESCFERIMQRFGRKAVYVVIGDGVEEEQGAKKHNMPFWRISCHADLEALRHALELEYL
Target sequence (Q15475 whole entry, looked up): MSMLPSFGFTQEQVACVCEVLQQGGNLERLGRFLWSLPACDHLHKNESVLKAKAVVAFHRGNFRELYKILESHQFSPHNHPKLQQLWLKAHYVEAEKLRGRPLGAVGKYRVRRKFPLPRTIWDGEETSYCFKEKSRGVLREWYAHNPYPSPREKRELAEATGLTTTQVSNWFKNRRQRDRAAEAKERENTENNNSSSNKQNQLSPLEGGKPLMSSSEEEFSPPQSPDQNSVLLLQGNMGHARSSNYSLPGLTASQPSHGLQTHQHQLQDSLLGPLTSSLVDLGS
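AlphaScreen with GST-Six1 and His-Eya2 (5X mix: 250 nM and 500 nM), glutathione donor and nickel acceptor beads; buffer 50 mM Tris pH 8.0, 300 mM NaCl, 1 mM TCEP; 1 h at 37 C in the dark.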
Numbers without * were called inactive; ? = inconclusive; . = no result shown; [ ] = remark or other dose. Compounds with a hit are over-represented: about 5.5% of the library has one in this group of screens. Unless noted, the call rests on the fitted dose curve; in most records, active means well fitted curve in the direction sought with a large enough effect; inconclusive means small, poorly fitted or top-dose-only effect, or another doubt; inactive means no such curve, though single readings can be large; an effect the other way counts as inactive or inconclusive.

SMILES	RORg inh	CBFb-RUNX1 inh	CtBP-E1A blk	VP16 counter	MBNL1 CUG block	Six1-Eya2 inh
COc1cc(C(O)c2nc(-c3cccc(F)c3)cs2)ccc1F (centres undefined)	.	.	-10.7	.	.	2.1
Cc1cccc(NC(=O)NNC(=O)c2c(Cl)c(C)nn2C)c1	?	12.6%	-1.7	-14.7%	-9.0%[11.5 µM]	11.0
CCc1ccc(NC(=S)N2CCCC2)cc1	?	.	4.2	-22.9%	1.7%	-0.5
Cc1[nH]n(-c2ccccc2)c(=O)c1/C=C1\C=NN=C1c1ccccc1	11.2µM*	-12.0%	0.5	?	2.4%	5.8
Cc1ccc(Nc2c(-c3ccccc3)nc3cnccn23)cc1	35.3%	0.0%	3.6	19.5%	3.1%	4.1
COC(=O)C1CCN(C(=O)COC(=O)c2cc(-c3ccccc3)nc3ccc(OC)cc23)CC1	.	.	-14.8	.	.	22.6
CCOc1ccc(NC(=S)Nc2cc(-c3ccccc3)[nH]n2)cc1	1.78µM*	-1.5%	?	3.55µM*	3.6%	?
O=C(Nc1nc(-c2ccc(S(=O)(=O)N3CCCC3)cc2)cs1)c1cccs1	16.7%	0.6%	-75.4*	13.0%	20.7%	-73.3*
CCCCC(=O)NC(=S)Nc1nnn(CCC)n1	0.112µM*	-2.7%	-0.8	0.562µM*	.	-1.6
COC(=O)c1[nH]c2ccc(C)cc2c1NC(=O)CN1CCN(Cc2ccccc2)CC1	7.9%	-1.8%	-1.6	-2.2%	0.1%	-8.5
CCN(CC)CCn1c(=S)[nH]c2cc(C(=O)NCc3ccccc3Cl)ccc2c1=O	-13.9%	.	-3.4	-4.4%	-5.9%	3.3
S=C(Nc1ccccc1)Nc1ccc(OCc2ccccc2)cc1	11.2µM*	2.1%	1.8	-6.8%	-12.1%	1.6
COc1cc(Cl)cc(/C=C/c2ccc3cccc(O)c3n2)c1OC	5.01µM*	.	-1.9	-10.4%	-0.2%	-7.0
CC/C(=N\NC(=O)c1ccc(-c2ccccc2)cc1)C12CC3CC(CC(C3)C1)C2	22.4µM*	-3.4%	-15.9	?	0.7%	-1.5
CCOC(=O)Cc1csc(NC(=O)Cc2ccc(Cl)cc2)n1	44.1%	9.7%	-3.3	-12.1%	.	7.1
CC1=NN(C(=O)c2ccc(Cn3cc(Br)c([N+](=O)[O-])n3)o2)C(O)(C(F)(F)F)C1 (centres undefined)	4.47µM*	2.6%	-14.7	11.2µM*	8.8%[11.5 µM]	-10.7
COC(=O)Cc1ccc(NC(=S)NCc2cccc(OC)c2)cc1	12.6µM*	0.5%	0.0	8.1%[10 µM]	-6.3%	-2.3
COc1cc(NC(=S)NCCc2ccccc2)c(OC)cc1NC(=O)C(C)C	?	4.3%	-9.1	-27.6%	-11.9%	-1.3
O=C(CCc1ccc(S(=O)(=O)N2CCOCC2)cc1)Nc1c(F)cccc1F	.	.	.	.	.	-2.1
CC1(C)CC(NC(=O)c2cccc([N+](=O)[O-])c2)CC(C)(C)N1	-29.3%	.	-14.1	0.9%	?	17.6
Cc1cc(=O)[nH]c(N=N/C(=N/Nc2ccccc2C)c2ccccc2)n1	2.51µM*	-17.3%	-11.4	5.01µM*	3.3%	-5.4
Cc1ccc2nc(-c3ccncc3)c(Nc3ccccc3)n2c1	-10.3%[10 µM]	9.2%	-1.9	7.2%	.	7.8
Cc1ccc(-n2c(CSc3nc(C)cc(C)n3)n[nH]c2=S)cc1	14.1µM*	0.4%	2.7	-13.3%	0.0%	4.2
Cc1noc(NC(=O)c2ccc(Cl)c(Cl)c2)c1Cl	?	-4.0%	.	17.8µM*	-3.9%	-5.1
COc1ccc(C2C=C(c3ccc(F)cc3)NC(=S)N2)cc1OC (centres undefined)	8.91µM*	7.8%	.	?	1.3%	-2.1
COc1cc2nc(SCc3ccc(Cl)cc3Cl)n(Cc3cccs3)c(=N)c2cc1OC	?	-5.0%	0.5	15.8µM*	-5.7%	-6.1
O=C(NCc1ccc(Cl)c(Cl)c1)c1cc(C2CCCCN2C(=O)CCc2ccccc2)on1 (centres undefined)	.	.	1.0	.	.	-0.8
O=C(N/N=C/c1ccccc1)c1cc(=O)[nH]c2ccccc12	2.5%	-7.1%	5.4	?	7.2%	1.9

Screening results (PubChem)
